# Most compounds without a hit are left out; they make up all but 17% or so of the library.
# TDP1 cell noCPT = qHTS for Inhibitors of human tyrosyl-DNA phosphodiesterase 1 (TDP1): qHTS in cells in absence of CPT; DT40 Tdp1-/- hTDP1 cells, no CPT, ATP luminescence, 48 h; Potency, µM (doses to about 46.2 µM), inactives show at the top dose activity change, negative = growth inhibition, most hits filed as inhibitors; actives 15% (n = 420,000); AID 686978, 2013; further: on the % scale 0 is the no-effect control and ±100 the full control effect; nearly all actives have a fitted effect of over 55% in size
#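 A cellular qHTS used chicken DT40 cells lacking endogenous Tdp1 but carrying stably transfected human TDP1. Compounds were applied without camptothecin, and cell growth kinetics were judged by ATP-dependent luminescence after ≥48 hr.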
# HT1080NT lethal = qHTS for induction of synthetic lethality in tumor cells producing 2HG: qHTS for the HT-1080-NT fibrosarcoma cell line; HT-1080-NT fibrosarcoma viability, CellTiter-Glo ATP luminescence, 48 h; Potency, µM (titrated, usually from 46.1 µM), for inactives: top-dose activity, negative = less viability, hits mostly cytotoxic; actives 1.6% (n = 360,000); AID 686970, 2013;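 further: NT is the 2HG producing partner of a matched IDH1 knockdown line; 0% = DMSO-treated cells and -100% = media-only wells without cells; nearly all actives have a fitted effect of over 55% in size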
#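 Toxicity toward the 2HG-producing NT line was scored as %Activity, normalised to DMSO and no-cell wells, from CellTiter-Glo luminescence after 48 hours' treatment.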
# HepG2 viability = qHTS for Inhibitors of TGF-b: Cytotox Counterscreen | HepG2 CAGA-GFP viability, ATP luminescence, 18 h | AID 588856, 2011 | actives 0.76% (n = 410,000) | Potency, µM (doses to about 46.1 µM), for the others: top-dose activity change, negative = cytotoxicity, actives largely listed as cytotoxic
#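 HepG2 CAGA-GFP cells (1000/well, DMEM with 1% FBS) received compound, then TGF-beta at 500 pg/mL final, and were incubated 18 hours at 37 degrees C. Viability was read by CellTiter-Glo luminescence. Media-only wells were set as complete cell-killing and DMSO as no toxicity.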
# TGFb SMAD3 inh = qHTS for Inhibitors of TGF-b; HepG2 CAGA-GFP TGF-b/SMAD3 reporter, GFP fluorescence, 18 h; TGF-beta stimulated, 500 pg/mL final; Potency, µM (top dose mostly 46.1 µM), without a hit: at the highest dose activity, negative = inhibition, usual class: inhibitors; actives 1.2% (n = 410,000); AID 588855, 2011; further: on the % scale 0 is the no-effect control and ±100 the full control effect; nearly all actives have a fitted effect of over 65% in size
#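 HEPG2 CAGA-GFP cells (1000/well, DMEM with 1% FBS) were pre-incubated 2 h at 37 degrees C, given compound by pin tool, then stimulated with TGF-beta at 500 pg/mL final for 18 h before per-cell GFP fluorescence imaging.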
# HT1080 IDH1KD tx = qHTS for induction of synthetic lethality in tumor cells producing 2HG: qHTS for the HT-1080-IDH1KD cell line; actives 2% (n = 360,000); Potency, µM (doses to about 46.1 µM), inactives show top-dose activity, negative = toxicity, actives largely listed as cytotoxic; AID 686971, 2013; HT-1080 IDH1 knockdown viability, ATP luminescence, 48 h;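 further: 0% = DMSO wells and -100% = cell-free medium wells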
#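 Knockdown cells (IDH1KD HT-1080) received compounds 2 h after plating at 750 cells/well and were kept 48 h at 37 °C in 5% FBS RPMI. A CellTiter-Glo luminescence read gave % activity for curve fitting.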
# DT40 TDP1 CPT = qHTS for Inhibitors of human tyrosyl-DNA phosphodiesterase 1 (TDP1): qHTS in cells in presence of CPT; actives 12% (n = 420,000); Potency, µM (doses to about 46.2 µM), inactives show at the top dose activity change, negative = growth inhibition, usual class: inhibitors; chicken DT40 Tdp1-/-;hTDP1 cells + 20 nM CPT, ATP luminescence, 48 h; AID 686979, 2013; further: on the % scale 0 is the no-effect control and ±100 the full control effect; nearly all actives have a fitted effect of over 55% in size
#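 Chicken DT40 Tdp1-/- cells stably complemented with human TDP1 were seeded at 400 cells/well in medium containing 20 nM camptothecin, exposed to pin-transferred compounds, and grown at 37 °C for at least 48 hr. Viability was read as ATP luminescence.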
# Starred values were filed as active, the others as inactive; ? = inconclusive; / = not tested or not shown; [ ] = remark or other dose. The call rests on the fitted dose curve; in most records, active means well fitted curve in the direction sought with a large enough effect; inconclusive means small, poorly fitted or top-dose-only effect, or another doubt; inactive means no such curve, though single readings can be large; an effect the other way counts as inactive or inconclusive. Potency means the concentration at half of the fitted maximal effect.
SMILES,TDP1 cell noCPT,HT1080NT lethal,HepG2 viability,TGFb SMAD3 inh,HT1080 IDH1KD tx,DT40 TDP1 CPT
Cc1cccc2nc(-c3cccnc3)c(NCCC(C)C)n12,16µM*,?,-10%,?,?,9.2µM*
CCOc1ccc(CNC(=O)c2cc3c(=O)n(Cc4cccs4)ccc3nc2C)cc1,?,/,-19%,?,/,9.2µM*
CC1=Nc2cc(C(=O)NCC3CCCO3)ccc2Sc2ccc(Br)cc21 (configuration not stated),5.8µM*,10µM*,-14%,?,16µM*,3.7µM*
COc1ccc(-c2nc(N)ncc2-c2ccccc2)c(O)c1,?,-25%,-20%,-3%,-23%,?
CCCCN(C(=O)C(C)Oc1ccc(Br)cc1)c1c(N)n(Cc2ccccc2)c(=O)[nH]c1=O (configuration not stated),?,-10%,-51%,-19%,-19%,?
COc1ccc(OCC(=O)NNC(=O)c2cccc(O)c2)cc1,-4%,11%,0%,-1%,1%,2%
CC(Oc1ccc2c3c(c(=O)oc2c1)CCC3)C(=O)NCCCn1ccnc1 (configuration not stated),11%,7%,-5%,5%,0%,-24%
CCOc1ccc(S(=O)(=O)NCc2ccccn2)cc1NC(=O)c1ccccc1F,0.65µM*,0.92µM*,2%,13%,?,0.65µM*
CC(C)Oc1ccc(C(=O)NCCc2csc(-c3cccc(F)c3)n2)cc1,0%,/,-25%,?,/,-25%
CCOC(=O)c1nc(Nc2cc(C)cc(C)c2)c2ccccc2n1,21µM*,-11%,-31%,?,-13%,18µM*
CC(C)CCn1c(CN2CCN(c3cccc(Cl)c3)CC2)nc2c1c(=O)n(C)c(=O)n2C,23µM*,18%,-2%,3%,2%,?
CCCN=C1N(C)C[C@@H]2[C@@H]3C(=O)N(C)C(=O)[C@@H]3[C@](C)(C(=O)OC)N12,6%,10%,-2%,-19%,9%,8%
Cc1c(C)n(Cc2ccccc2)c2ccc(C(=O)NC(C)c3ccccc3)cc12 (configuration not stated),16µM*,/,-58%,0%,/,16µM*
O=C(C[C@@H]1C/C=C\C[C@H](NC(=O)OCC2c3ccccc3-c3ccccc32)C(=O)OC[C@H]2CCCN2C1=O)N[C@@H](CO)Cc1ccccc1,4.6µM*,-16%,-26%,?,-1%,4.6µM*
O=C(c1cc(-c2ccc(O)cc2)on1)N1CCN(c2ccc(F)cc2)CC1,?,?,-19%,-17%,-2%,21µM*
Nc1nc(SCC(=O)NC2CCCCCC2)[nH]c(=O)c1-c1ccccc1,-11%,10%,1%,-1%,4%,-12%
CCN(CC)CCN(C(=O)c1ccc2c(c1)CCCC2)c1nc2ccc(OC)cc2s1,?,-28%,-42%,?,?,18µM*
Clc1cccc(Cl)c1CSc1nnc(CN2CCOCC2)n1-c1ccccc1,?,-9%,-21%,-6%,-8%,16µM*
COc1cc(/C=C2\C(=O)N(C)C(=S)N2C)ccc1O,-23%,0%,-23%,6%,0%,-20%
CCOc1ccc(OCC)c(NC(=O)c2cc(S(=O)(=O)N3CCc4ccccc43)cn2C)c1,?,/,-27%,-6%,/,-29%
COC(=O)[C@@]12C[C@@H](CC(=O)NCc3ccccc3)C(=O)N(Cc3cccc4ccccc34)C1=CCC(C)(C)C2,18µM*,?,/,/,?,?
N#Cc1ncc(-c2ccc3c(c2)OCCOCCOCCOCCO3)nc1C#N,4.6µM*,11%,-15%,?,12%,5.8µM*
COc1ccc2[nH]c3c(c2c1)CCN(C(=O)c1cccc(Cl)c1)C3c1ccc(F)cc1 (configuration not stated),?,/,-12%,?,/,?
COc1ccc(OCC(=O)Nc2ccc3c(c2)nc(CCN2CCN(c4ccccn4)CC2)n3C)cc1,?,-29%,-9%,-11%,?,18µM*
CCOC(=O)c1ccc(NC(=S)NNC(C)(C)C)cc1,5.8µM*,-3%,-93%,?,12%,5.8µM*
SMILES,TDP1 cell noCPT,HT1080NT lethal,HepG2 viability,TGFb SMAD3 inh,HT1080 IDH1KD tx,DT40 TDP1 CPT
Cc1ccc(OCC(=O)Nc2cc(S(=O)(=O)N3CCOCC3)ccc2N2CCCC2)cc1,?,6%,0%,28%,4%,-29%
O=C1NC(c2ccccc2Cl)=N/C1=C/c1ccco1,?,-3%,18µM*,?,-4%,-12%
CCOC(=O)c1cc(-c2ccc(F)cc2)n(CCC(=O)NCc2ccccc2OC)c1C,?,/,-25%,-42%,/,?
COc1ccc(-c2nc3sc(CCNC(=O)c4cc(Cl)ccc4OC)c(C)n3n2)cc1,13µM*,/,-19%,-17%,/,16µM*
Cc1nc(-c2ccc(C(=O)Nc3cccc(F)c3)cc2)cs1,?,?,-50%,-6%,?,-28%
COc1cc(-c2nnc(SCC(=O)/C(C#N)=C(\C)N)o2)cc(OC)c1OC,?,-5%,-34%,?,-4%,?
CCc1ccc(CNC(=O)c2nn(C)c3c2CS(=O)(=O)c2ccccc2-3)cc1,?,?,-2%,-19%,-14%,?
O=C(Cc1ccc(S(=O)(=O)N2CCOCC2)s1)Nc1ccc(N2CCOCC2)cc1,-10%,0%,38%,26%,9%,8%
Cc1ccc(C(=O)OCn2ncc(Cl)c(Cl)c2=O)cc1,2.6µM*,5.8µM*,-103%,?,5.2µM*,1.8µM*
O=c1ccc2ccc(OCCOc3cccc(Cl)c3)cc2o1,?,-8%,2%,-17%,-8%,?
CC(C)(C)NC(=O)C(c1ccc(C(F)(F)F)cc1)n1c(=O)c(-c2ccccc2)nc2ccccc21 (configuration not stated),?,-1%,/,/,0%,18µM*
Cc1ccc(NC(=O)c2ccc(F)c(S(=O)(=O)NCCc3ccccc3)c2)cc1F,23µM*,/,10µM*,11µM*,/,21µM*
